Test results as given in PubChem BioAssay AID1159580 (chemical genetic matrix, 2015).
Where “and” joins values, the source holds several entries; their conditions need not be identical. Equal entries are not always repeated. Hit rate of the full screen: of about 5,500 compounds, about 2,000 (36%) were called active. Not shown: some 18% with an inconclusive outcome. Cut-off read from the data, not from the text of the source: active = normalized growth mostly below about 0.91 (no sharp cut-off); inconclusive = no clear call, values can overlap the other calls; inactive = mostly above about 0.92. The list shows a part of the results.

Test: chemical genetic growth profiling, strain panel (AID 1159580);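 note: tested at 20 µM; growth read once vehicle control cultures reached saturation at 30 °C; 1 = growth at the plate median or of vehicle wells; lower values mean less growth of the strain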
Settings: S. cerevisiae deletion strains, growth OD

Measured: normalized growth

CCCc1nn(C)c2c(=O)[nH]c(-c3cc(S(=O)(=O)N4CCN(C)CC4)ccc3OCC)nc12
inactive: locus YAL013W, strain DEP1, hits give low values 1.02 | locus YAL021C, strain ccr4, hits give low values 0.991 | locus YAL026C, strain drs2, hits give low values 0.988 | locus YAL030W, strain snc1, hits give low values 0.997 | locus YBL061C, strain skt5, hits give low values 0.989 | locus YBR009C, strain hhf1, hits give low values 1 | locus YBR021W, strain FUR4, hits give low values 1.05 | locus YBR023C, strain chs3, hits give low values 0.988 | locus YBR171W, strain sec66, hits give low values 0.99 | locus YBR229C, strain ROT2, hits give low values 1.02 | locus YBR231C, strain swc5, hits give low values 0.988 | locus YBR279W, strain paf1, hits give low values 0.985 | locus YCL011C, strain gbp2, hits give low values 0.987 | locus YCL016C, strain dcc1, hits give low values 0.994 | locus YCL029C, strain bik1, hits give low values 0.993 | locus YCL061C, strain MRC1, hits give low values 0.981 | locus YCL069W, strain vba3, hits give low values 0.992 | locus YCR088W, strain abp1, hits give low values 0.983 | locus YDL005C, strain med2, hits give low values 0.987 | locus YDL035C, strain GPR1, hits give low values 1.03 | locus YDL040C, strain nat1, hits give low values 0.991 | locus YDL074C, strain BRE1, hits give low values 1.07 | locus YDL101C, strain DUN1, hits give low values 1.02 | locus YDL134C, strain PPH21, hits give low values 1.03 | locus YDL185W, strain tfp1, hits give low values 1 | locus YDL192W, strain arf1, hits give low values 0.989 | locus YDR001C, strain nth1, hits give low values 0.989 | locus YDR069C, strain doa4, hits give low values 0.991 | locus YDR101C, strain arx1, hits give low values 0.991 | locus YDR137W, strain rgp1, hits give low values 0.986 | locus YDR150W, strain NUM1, hits give low values 1.02 | locus YDR159W, strain sac3, hits give low values 1 | locus YDR162C, strain NBP2, hits give low values 1.01 | locus YDR195W, strain ref2 0.978 | locus YDR297W, strain sur2, hits give low values 0.991 | locus YDR318W, strain mcm21, hits give low values 1 | locus YDR334W, strain swr1, hits give low values 0.989 | locus YDR335W, strain msn5, hits give low values 0.993 | locus YDR388W, hits give low values 0.962 | locus YDR392W, strain spt3, hits give low values 0.989 | locus YDR502C, strain sam2, hits give low values 0.99 | locus YEL003W, strain gim4, hits give low values 0.995 | locus YEL037C, strain rad23, hits give low values 0.992 | locus YEL061C, strain CIN8 (second series), hits give low values 0.988 | locus YEL061C, strain CIN8, hits give low values 1.02 | locus YER015W, strain faa2, hits give low values 0.994 | locus YER016W, strain bim1, hits give low values 0.988 | locus YER110C, hits give low values 0.974 | locus YER111C, strain swi4, hits give low values 0.989 | locus YER155C, strain BEM2 (second series), hits give low values 0.987 | locus YER155C, strain BEM2, hits give low values 1.01 | locus YER167W, strain BCK2, hits give low values 1.03 | locus YFR010W, strain ubp6, hits give low values 0.98 | locus YGL078C, strain dbp3, hits give low values 0.985 | locus YGL086W, strain mad1, hits give low values 0.992 | locus YGL167C, strain pmr1, hits give low values 1 | locus YGL173C, strain kem1, hits give low values 0.983 | locus YGL227W, strain vid30, hits give low values 0.988 | locus YGL240W, strain doc1, hits give low values 1 | locus YGL248W, strain PDE1, hits give low values 1.02 | locus YGL253W, strain hxk2, hits give low values 0.995 | locus YGR078C, strain PAC10, hits give low values 1.04 | locus YGR135W, strain pre9, hits give low values 0.995 | locus YGR229C, strain SMI1, hits give low values 1.03 | locus YGR252W, strain gcn5, hits give low values 0.953 | locus YHR013C, strain ard1, hits give low values 0.956 | locus YHR027C, strain rpn1, hits give low values 0.992 | locus YHR030C, strain SLT2, hits give low values 1.02 and 1.03 | locus YHR079C, strain IRE1 (second series), hits give low values 0.991 | locus YHR079C, strain IRE1, hits give low values 1.05 | locus YHR094C, strain hxt1, hits give low values 0.995 | locus YHR129C, strain ARP1, hits give low values 1.02 | locus YHR142W, strain chs7, hits give low values 0.99 | locus YHR200W, strain rpn10, hits give low values 1 | locus YIL066C, strain RNR3, hits give low values 1.03 | locus YIL073C, strain SPO22, hits give low values 1.06 | locus YIL125W, strain kgd1, hits give low values 0.994 | locus YIR030C, strain dcg1, hits give low values 0.997 | locus YJL092W, strain hpr5, hits give low values 0.99 | locus YJL095W, strain BCK1 (second series), hits give low values 0.986 | locus YJL095W, strain BCK1, hits give low values 1.04 and 1.01 | locus YJL115W, strain asf1, hits give low values 0.993 | locus YJL129C, strain trk1, hits give low values 0.995 | locus YJL134W, strain LCB3, hits give low values 1.01 | locus YJL154C, strain vps35, hits give low values 0.988 | locus YJL164C, strain tpk1, hits give low values 0.999 | locus YJL166W, strain qcr8, hits give low values 0.991 | locus YJL168C, strain set2, hits give low values 0.995 | locus YJL187C, strain SWE1 (second series), hits give low values 1.02 | locus YJL187C, strain SWE1, hits give low values 0.991 | locus YJR043C, strain POL32, hits give low values 1.04 | locus YJR066W, strain TOR1, hits give low values 0.981
